Where “and” joins values, the source holds several entries; their conditions need not be identical. Identical values can stand only once. Calls of active or inactive are those of the source.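 Rule for the calls, unless noted: active = mean z-score across replicates of 1.96 or higher in either the MELAS or the Rieske mutant cell line; inactive = the rest.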
Assays:
[1] = sensitizers of A549 cells to miR-34 induction, primary screen, imaging, A549 dox-inducible miR-34, nuclei and caspase counts (AID 1347080;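 active = compounds whose cell count with miR-34 switched on is under 0.7 times the count with it off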); conditions: A549 miR-34 inducible, Hoechst nuclei count, 48 h
[2] = survival rescue of mitochondrial mutant cells in low glucose, primary screen, MELAS cybrids, Rieske KO mouse fibroblasts, CellTiter-Glo (AID 1508586);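 note: z relative to plate mean and SD of compound and empty wells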
[3] = stronger effect = lower value, cell number ratio, induced over uninduced
[4] = measured here: relative caspase fold change +Dox/-Dox
[5] = measured here: total cells with miR-34 induction, stronger effect = lower value
[6] = measured here: total cells without miR-34 induction
[7] = MELAS cybrid survival, CellTiter-Glo 48 h, stronger effect = higher value
[8] = Rieske KO mouse fibroblast survival, CellTiter-Glo 72 h
Note: test concentration not given here.

Row | SMILES | fold change [1, 3] | fold change [1, 4] | cell count [1, 5] | cell count [1, 6] | z-score [2, 7] | z-score [2, 8]
1 | Oc1cc(O)cc(C=Cc2ccc(O)c(O)c2)c1 | 0.901 (inactive) | 0.971 | 9720 | 10800 | -0.345 (inactive) | 0.783
2 | CCC(C)Nc1cc(C(=O)NC2CC3CCC(C2)N3c2ccc(C(=O)C3CC3)cn2)c(C)cc1C(N)=O (centres undefined) | 0.94 (inactive) | 0.437 | 2340 | 2490 | 2.2 (active) | -1.06
3 | Cc1ccc(-c2c(-c3nn(C)c4ncnc(N5CCC(N6CCCCC6)C5)c34)cnn2C)cc1 (centres undefined) | 0.989 (inactive) | 0.458 | 8040 | 8120 | -0.254 (inactive) | -0.0628
4 | [K+] | 0.939 (inactive) | 0.429 | 7790 | 8290 | 0.0668 (inactive) | 0.0929
5 | C[C@@]12CC[C@H]3c4ccc(O)cc4CC(CCCCCCCCCS(=O)CCCC(F)(F)C(F)(F)F)[C@H]3[C@@H]1CCC2O (some centres undefined) | 0.975 (inactive) | 0.957 | 4560 | 4680 | -0.569 (inactive) | 0.522
6 | C=CC1CN2CC[C@H]1C[C@H]2C(O)c1ccnc2ccc(OC)cc12 (some centres undefined) | 0.964 (inactive) | 0.844 | 8110 | 8420 | -0.205 (inactive) | -0.396
7 | Cc1onc(-c2ccccc2Cl)c1C(=O)NC1C(=O)N2C(C(=O)O)C(C)(C)S[C@@H]12 (some centres undefined) | 0.964 (inactive) | 0.778 | 9670 | 10000 | -0.365 (inactive) | 0.485
8 | CCC(C)CC(C)CCCCCCCCC(=O)NC1CC(O)C(NCCN)NC(=O)[C@@H]2C(O)CCN2C(=O)[C@@H](C(O)CCN)NC(=O)[C@H](C(O)C(O)c2ccc(O)cc2)NC(=O)[C@@H]2CC(O)CN2C(=O)[C@H](C(C)O)NC1=O (some centres undefined) | 0.95 (inactive) | 0.316 | 7980 | 8400 | -0.141 (inactive) | 0.0344
9 | CCC[C@@H]1OC2C[C@H]3[C@@H]4CCC5=CC(=O)C=C[C@]5(C)[C@@H]4C(O)C[C@]3(C)[C@@]2(C(=O)CO)O1 (some centres undefined) | 1.01 (inactive) | 0.72 | 3350 | 3330 | -0.541 (inactive) | -0.57
10 | COC1O[C@H]2O[C@@]3(C)CC[C@H]4[C@@H](C)CC[C@@H]([C@H]1C)[C@@]24OO3 (some centres undefined) | 0.86 (inactive) | 1.37 | 7410 | 8620 | -0.241 (inactive) | 0.578
11 | COc1cc(C(C)=O)ccc1O | 0.901 (inactive) | 0.815 | 7660 | 8500 | -0.427 (inactive) | -0.0762
12 | CC(=O)OC1C(=O)[C@]2(C)C(O)CC3OC[C@@]3(OC(C)=O)C2C(OC(=O)c2ccccc2)[C@]2(O)CC(OC(=O)C(O)C(NC(=O)c3ccccc3)c3ccccc3)C(C)=C1C2(C)C (some centres undefined) | 0.984 (inactive) | 0.702 | 1360 | 1380 | 1.51 (inactive) | 0.434
13 | CC(=O)OCC(=O)[C@]12OC(C)(C)OC1C[C@H]1[C@@H]3CC(F)C4=CC(=O)C=C[C@]4(C)[C@]3(F)C(O)C[C@@]12C (some centres undefined) | 0.819 (inactive) | 1.14 | 5400 | 6590 | -0.325 (inactive) | -0.647
14 | OCC(O)C(O)C(O)C(O)CO (centres undefined) | 0.977 (inactive) and 0.927 (inactive) | 0.781 and 0.815 | 7830 and 9620 | 8020 and 10400 | -0.426 (inactive) and -0.241 (inactive) | -0.124 and 0.173
15 | Cc1cc(C(N)=O)ccc1-n1c(CCC(=O)O)ccc1-c1ccc(-n2ccnc2)cc1 | 0.953 (inactive) | 0.396 | 9360 | 9820 | -0.283 (inactive) | 0.463
16 | CCN(C)C(=O)Oc1cccc(C(C)N(C)C)c1 (centres undefined) | 0.91 (inactive) | 0.79 | 8110 | 8910 | -0.173 (inactive) | 0.451
17 | Cc1nc(N(C)C(=O)Cc2ccc(-c3ccccn3)cc2)sc1S(N)(=O)=O | 0.911 (inactive) | 0.414 | 7530 | 8270 | -0.339 (inactive) | -0.561
18 | CCC(Nc1ncnc2nc[nH]c12)c1nc2cccc(F)c2c(=O)n1-c1ccccc1 (centres undefined) | 0.873 (inactive) | 0.869 | 6860 | 7860 | -0.15 (inactive) | 0.351
19 | CCCC(C)NC(=O)c1ccc(Cl)c(Cl)c1 (centres undefined) | 0.868 (inactive) | 0.485 | 8950 | 10300 | -0.371 (inactive) | 0.701
20 | COc1c(C)c2c(c(O)c1CC=C(C)CCC(=O)OCCN1CCOCC1)C(=O)OC2 | 0.917 (inactive) | 1.06 | 1830 | 1990 | 0.827 (inactive) | -0.579
21 | COC(=O)NC(C)CNc1nccc(-c2cn(C(C)C)nc2-c2cc(Cl)cc(NS(C)(=O)=O)c2F)n1 (centres undefined) | 0.982 (inactive) | 0.272 | 5200 | 5290 | 0.61 (inactive) | 1.4
22 | CC(C)Oc1ccc(C(=O)NC(CNC(=O)CN(C)C)Cc2ccc(-c3cn4cccc(C(C)O)c4n3)cc2)cc1Cl (centres undefined) | 1 (inactive) | 0.389 | 1600 | 1590 | 1.36 (inactive) | -2.78
23 | CC1CC[C@H]2C(C)C(O)O[C@H]3O[C@@]4(C)CC[C@@H]1[C@]32OO4 (some centres undefined) | 0.953 (inactive) | 0.983 | 4540 | 4770 | -0.379 (inactive) | 0.102
24 | Cc1cc(Nc2ccc(NC(=O)c3ccc(Nc4ccnc5ccccc45)cc3)cc2)nc(N)n1 | 0.978 (inactive) | 0.411 | 6080 | 6210 | -0.384 (inactive) | -1.35
25 | COCC(NC(=O)c1cnc(C)s1)C(=O)NC(COC)C(=O)NC(Cc1ccccc1)C(=O)C1(C)CO1 (centres undefined) | 0.898 (inactive) | 1.09 | 714 | 796 | 0.992 (inactive) | -0.399
26 | CC(=O)Nc1cccc2c1c(Sc1ccc(Cl)cc1)c(C)n2CC(=O)O | 0.864 (inactive) | 0.281 | 7890 | 9130 | -0.287 (inactive) | -2.23
27 | C=C1C(=CC=C2CCC[C@]3(C)C(C(C)CCCC(C)(C)O)CC[C@@H]23)CC(O)CC1O (some centres undefined) | 0.915 (inactive) | 1.06 | 6550 | 7160 | -0.468 (inactive) | 0.543
28 | O=C(O)CCCN1CCC(OC(c2ccc(Cl)cc2)c2ccccn2)CC1 (centres undefined) | 0.967 (inactive) | 1.77 | 8100 | 8370 | 0.387 (inactive) | -0.496
29 | O=C(NCc1cccc(O)c1)Nc1nc(-c2ccncc2)cs1 | 0.899 (inactive) | 0.419 | 2990 | 3330 | 0.152 (inactive) | -1.61

Reference: PubChem BioAssay
